A selection: hits, their analogues and other compounds. The true share with any hit is near 5.4%.
ALR inh = inhibitors of human sulfhydryl oxidase ALR; P55789; inhibition, % (concentration not given with the values); purified ALR, DTT oxidation, H2O2 HRP-luminol luminescence; AID 485317; 290,000 compounds, 3.8% hits;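 active = mean replicate inhibition above about 79%, with every replicate also reaching it, limit read from the data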
rCAG binder = molecules binding r(CAG) RNA repeats; r(CAG) RNA repeat, TO-PRO-1 dye displacement fluorescence; inhibition, % at 3 µM; 370,000 compounds, 1.3% hits;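 active = inhibition above the plate cutoff, the mean of all test compounds on that plate plus 3 SD, cut at about 35% in these data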;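 note: 0% = DMSO alone and 100% = 100 µM mitoxantrone as full dye displacement; higher means more dye released from RNA so lower well fluorescence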
PHOSPHO1 block = blocks human PHOSPHO1 phosphatase activity | recombinant PHOSPHO1, absorbance phosphatase assay | inhibition, % at 13.3 µM | 290,000 compounds, 1.1% hits; in the data active = inhibition above about 60%
A3A deaminase = blocks human APOBEC3A ssDNA deamination. P31941. recombinant A3A, FAM/TAMRA ssDNA deamination fluorescence. inhibition, % at 20 µM. 330,000 compounds, 0.41% hits. AID 493011;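 active = at least 40% inhibition at 20 µM here, with at most 30% in a related deaminase screen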;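 note: plate controls were A3A with DMSO for no effect and wells lacking A3A enzyme for full effect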
Target sequence (P31941 whole entry, looked up): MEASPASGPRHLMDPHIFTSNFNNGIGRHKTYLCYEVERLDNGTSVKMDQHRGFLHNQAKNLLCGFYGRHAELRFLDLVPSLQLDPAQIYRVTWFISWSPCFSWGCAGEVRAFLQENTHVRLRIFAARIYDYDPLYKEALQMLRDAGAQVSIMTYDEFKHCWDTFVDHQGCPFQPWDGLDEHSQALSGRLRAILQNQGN
A3G deaminase = blocks human APOBEC3G single-stranded DNA deamination; recombinant A3G, ssDNA deamination FAM/TAMRA fluorescence; inhibition, % at 20 µM; 330,000 compounds, 0.28% hits; AID 493012;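 active = inhibition of at least 40% at 20 µM, with no more than 30% in the related APOBEC3A deaminase screen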;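 note: plate controls were DMSO wells with A3G for no effect and wells lacking A3G enzyme for full effect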
Target sequence (Q9HC16 whole entry, looked up): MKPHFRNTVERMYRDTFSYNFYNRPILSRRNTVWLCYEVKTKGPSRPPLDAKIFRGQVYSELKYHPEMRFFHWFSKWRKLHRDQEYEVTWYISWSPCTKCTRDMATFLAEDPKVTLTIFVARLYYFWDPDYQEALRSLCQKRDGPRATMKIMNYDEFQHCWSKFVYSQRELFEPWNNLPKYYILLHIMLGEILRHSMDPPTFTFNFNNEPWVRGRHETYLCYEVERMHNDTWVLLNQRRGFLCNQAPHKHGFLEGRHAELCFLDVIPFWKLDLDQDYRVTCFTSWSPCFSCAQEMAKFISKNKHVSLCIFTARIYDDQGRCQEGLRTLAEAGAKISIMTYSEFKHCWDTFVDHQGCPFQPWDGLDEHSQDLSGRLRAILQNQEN
aDG glyco act = alpha-DG glycosylation activation; Pro5-aDG cells, alpha-DG glycosylation AlphaScreen (IIH6); 0% Pro5, 100% B10-LARGE cell signal; 360,000 compounds, 0.22% hits; AID 624168; activation, % at 10 µM;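 active = activation of at least 8% versus controls, or a plate z-score of at least 8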;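 note: Pro5 are CHO cells carrying HIG-tagged alpha-DG that lacks glycosylation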
* hit, by the source's call.

How did Cc1ccccc1-c1cccc2[nH]c3c(c12)CCN1C(=O)[C@H]2[C@H](C)ON(C)[C@H]2C[C@@H]31 do in these assays?
rCAG binder: 7

What do the screens show for `O=C(CSc1n[nH]c(=O)n1Cc1ccccc1)Nc1ccc(N2CCOCC2)cc1`?
rCAG binder: -1; A3A deaminase: -3; A3G deaminase: -7; aDG glyco act: 0

Results for COc1cc(/C=N/NC(=O)CNC(=O)c2ccco2)ccc1O ?
ALR inh: 99*; rCAG binder: -1; PHOSPHO1 block: 27; A3A deaminase: 4; A3G deaminase: -1; aDG glyco act: -1

What do the screens show for `Cc1ccc(S(=O)(=O)N/N=C/c2cc(Br)c(C)o2)cc1`?
ALR inh: 39; rCAG binder: 6; PHOSPHO1 block: 91*; A3A deaminase: -2; A3G deaminase: -4; aDG glyco act: 0

How did CC(C)CCn1c(SCc2ccc(Cl)cc2)nc2c1c(=O)[nH]c(=O)n2C do in these assays?
ALR inh: -8; rCAG binder: 0; PHOSPHO1 block: 61*; A3A deaminase: -2; A3G deaminase: 19; aDG glyco act: 1

How did Cc1cccc(-c2n[nH]c(=S)n2C)c1 do in these assays?
ALR inh: 5; rCAG binder: -1; PHOSPHO1 block: -32; A3A deaminase: -12; A3G deaminase: 36; aDG glyco act: 0

Results for CCOc1ccc(N(C)S(=O)(=O)c2c[nH]c(C(=O)OC)c2)cc1 ?
ALR inh: -2; rCAG binder: -1; PHOSPHO1 block: 65*; A3A deaminase: -3; A3G deaminase: -8; aDG glyco act: 0

What do the screens show for `COc1ccc(N2CCN(CCCn3ccc(NC(=O)OCc4ccccc4)nc3=O)CC2)cc1`?
rCAG binder: 3; aDG glyco act: 0

Results for Cc1ncc(CO)c(CNc2ccc(Oc3ccccc3)cc2)c1O ?
ALR inh: 98*; rCAG binder: 6; PHOSPHO1 block: 48; A3A deaminase: -1; A3G deaminase: -8; aDG glyco act: 1

How did COc1c(Cl)cc(-c2noc(C)c2C(=O)NC(C)C)cc1Cl do in these assays?
ALR inh: 93*; rCAG binder: 1; PHOSPHO1 block: -16; A3A deaminase: -1; A3G deaminase: -5; aDG glyco act: 0

Results for COC(=O)[C@H](CC(C)C)N1Cc2nnn(CC3CCCCC3)c2-c2cc(F)ccc2S1(=O)=O ?
rCAG binder: 4

How did COc1ccccc1NC(=O)CSc1nc(N)c(-c2ccccc2)c(=O)[nH]1 do in these assays?
ALR inh: -13; rCAG binder: 3; PHOSPHO1 block: 18; A3A deaminase: -2; A3G deaminase: -6; aDG glyco act: 0

How did CCCC(=O)OC12CCCN(C1)/C(=C/c1ccccc1)C2 (configuration not stated) do in these assays?
rCAG binder: 1

How did Cc1ccc(NC(=O)CSc2nncs2)cc1Cl do in these assays?
ALR inh: 99*; rCAG binder: 1; A3A deaminase: -2; A3G deaminase: -6; aDG glyco act: 0

What do the screens show for `COc1cccc(C=NNC(=S)NC2CC3CCC2C3)c1O` (configuration not stated)?
rCAG binder: 6

How did C=CCNc1sc(C(=O)c2ccc(Br)s2)c(N)c1C#N do in these assays?
ALR inh: -8; rCAG binder: 12; PHOSPHO1 block: 82*; A3A deaminase: 0; A3G deaminase: -3; aDG glyco act: 0

What do the screens show for `C=CCN1[C@H](Cc2ccccc2)COc2cccc(N3CCCC3)c2S1(=O)=O`?
rCAG binder: 6

How did Cc1cccc(Cn2cc(COC(=O)N3CCCC3)nn2)c1 do in these assays?
rCAG binder: 2

What do the screens show for `Cc1ccccc1CSc1nnc(C)c(=O)[nH]1`?
ALR inh: 91*; rCAG binder: 2; PHOSPHO1 block: 2; A3A deaminase: 0; A3G deaminase: -6; aDG glyco act: 0

Results for Cc1ccc(NC2CCCN(C(=O)CCc3scnc3C)C2)cc1C (configuration not stated) ?
ALR inh: 99*; rCAG binder: -8; PHOSPHO1 block: 9; A3A deaminase: 0; A3G deaminase: 40; aDG glyco act: 0

How did CCCCN1C(=O)/C(=c2\sc3nc(=O)c(-c4ccccc4)nn3c2=O)c2ccccc21 do in these assays?
ALR inh: 97*; rCAG binder: 10; PHOSPHO1 block: -79; A3A deaminase: -2; A3G deaminase: -2; aDG glyco act: 0

Results for O=[N+]([O-])c1ccccc1/C=C/C=N/n1c(-c2ccc(Cl)cc2)n[nH]c1=S ?
ALR inh: -1; rCAG binder: 13; PHOSPHO1 block: 104*; A3A deaminase: -2; A3G deaminase: -3; aDG glyco act: 0

How did O=C(CN1C(=O)c2cccc([N+](=O)[O-])c2C1=O)N1CCc2ccccc2C1 do in these assays?
rCAG binder: 5; aDG glyco act: 0

What do the screens show for `COC(=O)CC1C(=O)NCCN1C(=O)CSc1nc2ccccc2s1` (configuration not stated)?
ALR inh: 99*; rCAG binder: 5; PHOSPHO1 block: -16; A3A deaminase: -3; A3G deaminase: -7; aDG glyco act: 0

How did CC(=O)Nc1ccc(N2C(=O)CSC2c2ccccc2)cc1 (configuration not stated) do in these assays?
ALR inh: 99*; rCAG binder: -1; PHOSPHO1 block: 20; A3A deaminase: -4; A3G deaminase: -8; aDG glyco act: 0

How did CC(=O)N1CCC2(CC1)NC(=O)N(c1ccccc1)N2 do in these assays?
ALR inh: 98*; rCAG binder: -4; PHOSPHO1 block: 9; A3A deaminase: -1; A3G deaminase: -5; aDG glyco act: 0

What do the screens show for `Cc1cc(=O)[nH]c(Nc2ccc(N(C)C)cc2)n1`?
ALR inh: 99*; rCAG binder: 8; PHOSPHO1 block: 19; A3A deaminase: -6; A3G deaminase: -4; aDG glyco act: 0

Results for Cc1ccc(OCc2n[nH]c(=S)n2-c2ccc(Cl)cc2)cc1 ?
rCAG binder: 15; PHOSPHO1 block: -104; A3A deaminase: -8; A3G deaminase: -5; aDG glyco act: 0

Results for COc1cc(NS(=O)(=O)c2ccc(NC(=S)NC(C)=O)cc2)nc(OC)n1 ?
ALR inh: 10; rCAG binder: 11; A3A deaminase: 1; A3G deaminase: -6; aDG glyco act: 0

How did CN(C)c1ccc(NC(=O)Oc2ccccc2)cc1 do in these assays?
ALR inh: 97*; rCAG binder: -2; PHOSPHO1 block: 39; A3A deaminase: -9; A3G deaminase: -7; aDG glyco act: 0

Results for N#Cc1c(/N=C/c2cccs2)sc2c1CCCCC2 ?
ALR inh: 95*; rCAG binder: 4; PHOSPHO1 block: 39; A3A deaminase: 1; A3G deaminase: -1; aDG glyco act: 0

Bioassay records as filed in PubChem BioAssay.
